Bioassay records as filed in PubChem BioAssay.
CRFR2-BP antag = CRF-BP/CRF-R2 complex antagonism. HEK293 CRF-R2/CRF-BP, CRF-induced calcium fluorescence. inhibition, % at 11.8 µM. 0.59% of 350,000 active. AID 588475;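 active = inhibition of the ligand-induced calcium signal above about 50% at the single tested concentration, limit read from the data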
cardiac RTF act = cardiac RTF calcium sensitization | IANBD-labeled TnC RTF fluorescence at EC20 calcium; 0% EC20 calcium, 100% full calcium | 0.24% of 340,000 active | activation, % at 7.2 µM | P19429+P45379;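 active = activation above the mean over all tested compounds plus 3 SD, cut at about 30% in these data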;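 also: rise in fluorescence read as greater calcium sensitivity of cardiac thin filaments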
CRFBP-R2 agonist = agonists of human CRF-binding protein/CRF-R2 receptor complex; 0.46% of 350,000 active; activation, % at 13.2 µM; HEK293 CRF-R2/CRF-BP, calcium dye fluorescence (FLIPR); percent of saturating CRF peptide response;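 active = activation of at least 50%, plus an integration ratio under a set limit after plate pattern correction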
LANA DNA inh = inhibitors of KSHV LANA C-terminal domain DNA binding. 0.078% of 340,000 active. inhibition, % at 9 µM. MBP-C-LANA/FAM-LBS DNA binding, fluorescence polarization. AID 504423;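 active = highest replicate inhibition at or above 60% at 9 µM, even if other replicates fall short; inactive = all replicates below 60% inhibition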
Keap1 Nrf2 FP = disrupts human Keap1 binding to Nrf2 peptide; inhibition, % at 9.4 µM; Q14145; 0.15% of 340,000 active; Keap1 Kelch-Nrf2 peptide fluorescence polarization, 1536-well; in the data active = inhibition above about 12%;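 also: human Keap1 Kelch domain with fluorescein labeled Nrf2 9mer peptide probe; higher means more block of Keap1 binding to Nrf2 peptide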
Target sequence (Q14145 whole entry, looked up, the tested form may be a part): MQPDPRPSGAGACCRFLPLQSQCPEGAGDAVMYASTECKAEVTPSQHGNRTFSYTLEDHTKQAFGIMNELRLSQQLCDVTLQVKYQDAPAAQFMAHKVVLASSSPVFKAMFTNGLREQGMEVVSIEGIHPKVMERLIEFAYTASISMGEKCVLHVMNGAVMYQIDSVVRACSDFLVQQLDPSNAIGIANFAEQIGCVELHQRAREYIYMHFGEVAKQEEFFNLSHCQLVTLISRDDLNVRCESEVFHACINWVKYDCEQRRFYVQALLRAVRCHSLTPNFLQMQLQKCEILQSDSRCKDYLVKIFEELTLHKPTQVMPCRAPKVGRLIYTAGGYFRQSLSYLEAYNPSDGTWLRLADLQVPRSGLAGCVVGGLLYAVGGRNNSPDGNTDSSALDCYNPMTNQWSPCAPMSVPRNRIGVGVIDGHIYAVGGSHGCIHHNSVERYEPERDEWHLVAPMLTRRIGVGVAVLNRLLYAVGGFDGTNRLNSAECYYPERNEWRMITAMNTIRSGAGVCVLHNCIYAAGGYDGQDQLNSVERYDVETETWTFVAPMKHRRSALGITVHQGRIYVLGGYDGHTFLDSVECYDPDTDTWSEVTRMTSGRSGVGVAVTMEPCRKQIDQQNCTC
Cardiac RTF inh = cardiac RTF calcium desensitization | P19429+P45379 | IANBD-labeled cardiac RTF, Ca2+ fluorescence | inhibition, % at 7.15 µM | 0.12% of 340,000 active;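 active = inhibition above the mean inhibition of all tested compounds plus 3 SD, cut at about 17% in these data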;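 also: assay run at fixed EC70 calcium of 1.6 mM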
Large screens that a line does not name were inactive. Shown are actives, neighbours in structure and some others; about 1.3% of the full set was active somewhere.

COc1ccccc1-n1cnnc1SCC(=O)NC1CCCCC1	none
COc1ccc2c(/C=C/c3cc[n+](C)cc3)c[nH]c2c1	none
O=C1CC(=O)N(Cc2ccco2)C(=S)N1	LANA DNA inh 71.1
COC(=O)C1=C(C)NC(C)=C(C(=O)OC)C1/C=C/c1ccccc1	CRFR2-BP antag 52.8
COc1c2ccoc2nc2c(OC)c(OC[C@@H](O)C(C)(C)O)ccc12	none
COc1cc(C2C3CN(C)CC=C3C(C#N)=C(N)C2(C#N)C#N)ccc1OC(C)C (centres undefined)	cardiac RTF act 42
Cc1ccc(NC(=O)O/N=C/c2ccc(Br)cc2)cc1	none
O=C(COC(=O)/C=C/c1cccc(Cl)c1)NC1CCCC1	none
COc1ccc(-c2cc(C(=O)NC3CCCC3)c3ccccc3n2)cc1OC	CRFR2-BP antag 96.8
C=C(C)C(=O)Nc1cccc(C2=NOC3(C2)C[C@@H](C(N)=O)N(C(=O)/C(C)=C/C)C3)c1 (some centres undefined)	LANA DNA inh 85
CC(C)CN1C(=O)C(=O)N(CC(=O)N2CCC(Cc3ccccc3)CC2)C1=O	none
CCCOc1ccc(C(=O)NC(=S)NNC(=O)c2c(-c3ccccc3)noc2C)cc1	CRFBP-R2 agonist 145.2
COc1ccccc1CNC(=O)CCc1nnc2ccc(NCCCN3CCCC3=O)nn12	CRFR2-BP antag 99
CSc1ccccc1NC(=O)CO/N=C(\C)c1cc2ccccc2o1	none
O=Cc1cn(-c2ccccc2)nc1-c1ccc2c(c1)OCCO2	CRFR2-BP antag 61
Cc1cccc(C(=O)NC(=S)NNC(=O)COc2ccc(Cl)cc2)c1	CRFBP-R2 agonist 59
Cc1ccc(-n2nnnc2C(Cl)(Cl)c2nnnn2-c2ccc(C)cc2)cc1	CRFBP-R2 agonist 72.2
Cc1ccccc1Cn1c(=O)sc2ccccc2c1=O	CRFR2-BP antag 56.3
O=C(CSc1nc(Nc2ccccc2)nc(N2CCOCC2)n1)Nc1cccc([N+](=O)[O-])c1	none
CC1CC(Nc2ccccc2)=NC1(C)C (centres undefined)	none
CC(=O)C1(O)CCC2C3CC(C)C4=CC(=O)C=CC4(C)C3(F)C(O)CC21C (centres undefined)	CRFR2-BP antag 79
C#CCOCCOCCOCCNc1nc(N2CCN(C(=O)CCCCCCCCCCNC(=O)[C@H]([C@@H](C)CC)n3cc(CCCCCN)nn3)CC2)nc(N2CCN(C(=O)CCCCCCCCCCNC(=O)[C@H](CO)n3cc(CCCCCN)nn3)CC2)n1	CRFBP-R2 agonist 77
CCN(CC)C(=O)CSc1nc2ccccc2c(=O)[nH]1	none
CCCCCn1nc(C)c(/C=N\NC(=O)c2cc(C)oc2C)c1C	CRFBP-R2 agonist 107
Cc1[nH]c2ccccc2c1SCC(=O)N1CCC(C)CC1	none
CC1(c2ccc(OC(F)F)cc2)NC(=O)N(CC(=O)Nc2ccc3c(c2)OCO3)C1=O (centres undefined)	CRFBP-R2 agonist 121.9
Cc1occc1C(=O)NNC(=O)COc1ccc(Br)cc1Br	none
CCN1C(=O)/C(=C2/Sc3ccccc3N2CC)SC1=S	none
Cc1cc(N2CCN(C)CC2)nc2ccc(NC(=O)CCC(=O)NCCCOC(C)C)cc12	CRFR2-BP antag 51
C=C(C)C(=O)Nc1cccc(C2=NOC3(C2)C[C@@H](C(N)=O)N(C(=O)/C=C/C=C/C)C3)c1 (some centres undefined)	LANA DNA inh 68
CCN(c1ccc(N=Cc2c(O)n(Cc3ccc(OC)cc3)c(=O)c3ccccc23)cc1)C(C)C	cardiac RTF act 418, CRFBP-R2 agonist 127
C#CCOCCOCCOCCNc1nc(N2CCN(C(=O)CCCCCCCCCCNC(=O)[C@H]([C@@H](C)CC)n3cc(CCCCCN)nn3)CC2)nc(N2CCN(C(=O)CCCCCCCCCCNC(=O)[C@H]([C@@H](C)CC)n3cc(CCCCN=C(N)N)nn3)CC2)n1	none (no result: CRFR2-BP antag, CRFBP-R2 agonist)
CC(=O)Nc1ccc(S(=O)(=O)Nc2nc3ccccc3nc2Nc2ccc(C(=O)O)c(O)c2)cc1	LANA DNA inh 89.9
CC(Sc1nnc(COc2ccc([N+](=O)[O-])cc2)n1C)C(=O)O (centres undefined)	none
CCN1/C(=C2\SC(=S)N(Cc3ccccc3)C2=O)Sc2ccccc21	CRFBP-R2 agonist 51
Cc1ccc(C(=O)OCC(=O)c2cc(C)n(CC3CCCO3)c2C)cc1 (centres undefined)	CRFR2-BP antag 79
COc1cc(N2C(=O)C=CC2=O)ccc1N1C(=O)C=CC1=O	CRFR2-BP antag 63
CCN(CC)c1ccc2cc(C#N)c(=O)oc2c1	CRFBP-R2 agonist 102 (no result: cardiac RTF act, Cardiac RTF inh)
O=C(CN(C(=O)CCC(=O)Nc1ccccn1)c1cccc(F)c1)NCc1ccc(F)cc1	none
Cc1cc(C)cc(N2C(=O)CC(N3CCOCC3)C2=O)c1 (centres undefined)	none
CC(C)(C)c1nc(CN2CCCCC2)cc(CN2CCCCC2)c1O	CRFR2-BP antag 81
COc1cccc(N(C(=O)C2CSC(=O)C2)C(C(=O)NC(C)(C)C)c2ccncc2)c1 (centres undefined)	none
COCCn1c(C)cc(C(=O)CSc2ccc(NC(C)=O)cc2)c1C	CRFBP-R2 agonist 62.4
Cc1cccc(C(=O)NNC(=S)NC(=O)c2ccccc2)c1	CRFBP-R2 agonist 148.5
O=C(COC(=O)C1=NN(c2ccccc2)C(=O)CC1)Nc1ccc([N+](=O)[O-])cc1C(F)(F)F	none
CCCc1ccc(-c2ccc(C(=O)O)cc2)nc1	none
C#CCOCCOCCOCCNc1nc(N2CCN(C(=O)Cn3cc(CCO)nn3)CC2)nc(N2CCN(C(=O)[C@H](CCCCN)n3cc(CC(C)O)nn3)CC2)n1 (some centres undefined)	CRFR2-BP antag 53
COc1ccc(CNC(=O)C2CCCN(S(=O)(=O)c3ccc(F)cc3)C2)cc1 (centres undefined)	none
COc1cccc(CC2(CO)CCCN(Cc3cc4ccccc4[nH]3)C2)c1 (centres undefined)	CRFBP-R2 agonist 120
Cc1ccc(CNC(=O)Nc2ccc(Cl)cc2)cc1	none
CN(C)c1ccc(C(=O)OCC(=O)Nc2ccc(N3CCOCC3)cc2)cc1	none
C=CCNC(=S)NNC(=O)c1ccc(OCC)cc1	CRFR2-BP antag 109
O=C1N/C(=N/O)S/C1=C/c1cccc([N+](=O)[O-])c1	none
CC(C)N1CCc2c(sc(NC(=S)NC(=O)c3ccccc3)c2C#N)C1	CRFBP-R2 agonist 55
CC(=O)Nc1ccc(S(=O)(=O)N2CCC(C(=O)NCc3ccco3)CC2)cc1	none
COc1ccc(N=Cc2c(OC)ccc3ccccc23)cc1	none
CCOc1ccc(C(=O)NNC(=O)CCNC(=O)c2ccco2)cc1OC	CRFR2-BP antag 97
CC(C)NC(=O)N(C)C[C@H]1Oc2ccc(NC(=O)Cn3cnnn3)cc2C(=O)N([C@H](C)CO)C[C@@H]1C	none
COc1ccc(NS(=O)(=O)c2ccc3c(c2)[C@H]2C=CC[C@H]2[C@@H](c2ccc(C(=O)O)cc2)N3)cc1	LANA DNA inh 113
CSc1c(C#N)sc(=S)n1-c1ccc(C)cc1	CRFR2-BP antag 55.8
COc1cc(NC(=O)CSc2nc3ccccc3cc2C)c(C(=O)O)cc1OC	none
O=C(NCCCc1ccccc1)c1cccc([N+](=O)[O-])c1	CRFR2-BP antag 55
CC1(C)CC2CC(C)(CN2S(=O)(=O)c2ccc(C(=O)Nc3ccc(S(=O)(=O)N4CCOCC4)cc3)cc2)C1 (centres undefined)	none
